# Source: PubChem BioAssay (NCI)
# About 83,000 compounds went through this panel and 20% of them were active in at least one assay; those are over-represented in the sample as a whole.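 Cell lines were cultured in 96-well plates, exposed to a single compound concentration, and assessed for percent growth 48 hours later.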 Values without a mark were called inactive. Active and inactive are the calls of the source. Rule for the calls: active = growth percent below 10; inactive = the rest.
# Test system: SW-620 colon
# Test: NCI-60 one-dose screen, 48 h (100 = growth as untreated, 0 = no growth, -100 = all killed)
# Details: 10 µM unless noted
row,Structure (SMILES),growth
1,CC(=O)N1N=C(c2ccc(Nc3nc(NCCO)nc(NCCO)n3)cc2)CC1c1ccc(Cl)cc1 (stereo not given),107%
2,[N-]=[N+]=NCc1cccc(/C(O)=C/C(=O)C(=O)O)c1,94.9%
3,O=C(COc1cccc(/C=C2\Cc3ccccc3C2=O)c1)c1ccc(Cl)cc1,97.2%
4,O=[N+]([O-])c1ccc(N=Nc2c(Cl)cc(O)cc2Cl)cc1,-10% (active)
5,O=c1c2ccccc2c2nccn2c2cc(Cl)ccc12,80.7%
6,CCN(CC)CCCCCCCNc1c2ccc(Cl)cc2nc2ccc(OC)cc12,-52.9% (active)
7,COc1cccc(C2=NN(C(C)=O)C(c3cc(OC)c(OC)c(OC)c3)C2)c1 (stereo not given),17.3%
8,O=C(c1ccccc1)C(CN1CCCCC1)c1ccccc1 (stereo not given),-82.6% (active)
9,Nc1ccn(C2O[C@H](CO)[C@@H](O)[C@@H]2O)c(=O)n1 (stereo not given in full),45.9%
10,O=C(Nc1cccc(Cl)c1)Nc1cccc(Cl)c1,81%
11,COc1cccc(N2CCN(c3cccc(C)n3)CC2)c1,110%
12,Cc1cn(C(C=O)OC(C=O)CO)c(=O)[nH]c1=O (stereo not given),105%
13,CCOC(=O)CCC(=O)O[C@H]1[C@H](O[C@@H]2[C@@H](C)[C@H](O[C@H]3C[C@@](C)(OC)[C@@H](O)[C@H](C)O3)[C@@H](C)C(=O)O[C@H](CC)[C@@](C)(O)[C@H](O)[C@@H](C)C(=O)[C@H](C)C[C@@]2(C)O)O[C@H](C)C[C@@H]1N(C)C,107%
14,O=C(CNc1ccc2c(c1)C(=O)c1ccccc1C2=O)Nc1ccc2c(c1)C(=O)c1ccccc1C2=O,-89.9% (active)
15,O=c1[nH]c(N2CCC(Cc3ccccc3)CC2)nc2sc3c(c12)CCCC3,101%
16,Cn1cc(NC(=O)Nc2cc(C(=O)O)n(C)c2)cc1C(=O)O,96.3%
17,O=C(CN1CCN(c2ccc(Cl)cc2)CC1)N1CCN(c2nnc(-c3ccc(Cl)cc3)c(-c3ccc(Cl)cc3)n2)CC1,80.6%
18,O=C(Nc1ccc(Cl)cc1)Nc1ccccc1CNc1nc(Nc2ccc(OCCN3CCCC3)cc2)ncc1Cl,-14.9% (active)
19,CCCCCCCCCCOC(C)=O,106%
20,CCN(CC)CCNCC(=O)Oc1ccc(/C=C/C(=O)CC(=O)/C=C/c2ccc(OC(=O)CNCCN(CC)CC)c(OC)c2)cc1OC,-26.5% (active)
21,CC(=O)N1N=C(c2ccc(C(F)(F)F)cc2)CC1c1ccc2c(c1)OCO2 (stereo not given),88.4%
22,O=C1CSC(c2ccccc2O)N1c1nnc(Cn2ccnc2)o1 (stereo not given),61.5%
23,O=C(/C=C/c1cccc(Nc2ccnc3cc(Cl)ccc23)c1)c1ccc(Cl)cc1,24.7%
24,CC(NNC(=S)N1CCCCCC1)c1ccc2ccccc2n1 (stereo not given),36%
25,O=C(Nc1nc(-c2ccc(Cl)cc2)cs1)c1cc(-c2ccc(Br)cc2)nc2ccc(Cl)cc12,34.9%
